# Compounds with a hit are over-represented: about 11% of the library has one in this group of screens.
# NS1 inh = inhibitors of influenza NS1 protein function; Potency, µM (series often up to 46.1 µM), inactives show top-dose activity, positive = more growth; actives 0.4% (n = 270,000); calls by dose curve; also: actives are rising curves; nearly all actives have a fitted effect of over 50% in size
#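 OD600 was taken as the measure of yeast growth restored by compound in an NS1-expressing S. cerevisiae strain. Cells had been washed out of glucose medium and diluted 1:100 into galactose -URA medium, pH 6.0.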
# Pf growth 96h = P. falciparum growth inhibition at 96 hours. Potency, µM (titrated, usually from 28.7 µM), for the others: at the highest dose activity change, negative = inhibition, most hits filed as inhibitors. actives 6.9% (n = 320,000). AID 504834. P. falciparum luciferase reporter growth, 96 h; also: % is scaled to controls: 0 for no effect and ±100 for the full control effect
#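 Parasite growth measured via integrated firefly luciferase reporter in P. falciparum. Infected erythrocytes at 2% hematocrit, 0.05% parasitemia final were treated 96 hours at 37 C under 5% CO2, and luminescence was read.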
# VACV Venus inh = inhibitors of vaccinia virus (Venus reporter) | Vaccinia virus Venus reporter expression, fluorescence | Potency, µM (top dose mostly 36.5 µM), for inactives: top-dose activity change, negative = inhibition, most hits filed as inhibitors | actives 0.46% (n = 330,000) | AID 720580; calls by dose curve; tested in A549 cells; also: % is scaled to controls: 0 for no effect and ±100 for the full control effect; nearly all actives have a fitted effect of over 30% in size
# Vaccinia mCherry = inhibitors of vaccinia virus infection (mCherry reporter signal) | actives 0.63% (n = 310,000) | Potency, µM (highest dose often 36.5 µM), without a hit: at the top dose activity change, negative = inhibition, usual class: inhibitors | Vaccinia virus mCherry reporter infection, fluorescence; calls by dose curve; tested in A549 cells; also: % is scaled to controls: 0 for no effect and ±100 for the full control effect; nearly all actives have a fitted effect of over 35% in size
# Pf growth 48h = P. falciparum growth inhibition at 48 hours (one generation); P. falciparum luciferase growth in erythrocytes, 48 h; Potency, µM (series often up to 28.7 µM), for the others: top-dose activity change, negative = inhibition, actives largely listed as inhibitors; actives 5.9% (n = 310,000); also: % is scaled to controls: 0 for no effect and ±100 for the full control effect
#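 First compound was added to culture medium, then infected red cells at 0.1% parasitemia and 2% hematocrit (final). After incubation at 37 C under 5% CO2, luciferase detection reagent was dispensed and light output recorded.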
# HCV inh = inhibitors of hepatitis C virus infection | Potency, µM (top dose mostly 41.8 µM), without a hit: at the highest dose activity change, negative = inhibition, usual class: inhibitors | actives 3.4% (n = 340,000) | Huh7.5.1 HCVcc-Cre infection, luciferase reporter, 44 h; also: % is scaled to controls: 0 for no effect and ±100 for the full control effect
#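 Infectious HCVcc-Cre (~0.5 moi) was added to cells just after compound, with cells seeded 4 h earlier at 1,000 per well. Luciferase activity after 44 h culture reported infection; substrate was incubated 15 min at room temperature before reading.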
# * marks the source's active call; other numbers are inactive results; i = inactive; ? = inconclusive; · = no result given. Unless noted, calls follow the shape of the dose curve; as a rule, active = well fitted inhibition curve with a large enough effect; inconclusive = small, poorly fitted or top-dose-only effect, or another doubt; inactive = no such curve, though single readings can be large or run the other way. Potency is read from the fitted curve at half-maximal effect.
SMILES,NS1 inh,Pf growth 96h,VACV Venus inh,Vaccinia mCherry,Pf growth 48h,HCV inh
Cc1cccc(/C(N)=N/OC(=O)c2ccco2)c1,-115.9%,?,0.2%,·,·,-0.7%
CC(=O)N1CCN(c2ccc(NC(=O)c3ccc4c(c3)OCO4)cc2)CC1,1.6%,-24.9%,5.9%,-5.4%,2.5%,10.2%
N#Cc1cccc(Nc2c3c(nc4ccccc24)CCC3)c1,-1.7%,-19.2%,-18.7%,-13.0%,?,?
COc1ccc(CCNC(=S)NC(=O)c2ccccc2)cc1C,-2.4%,-76.5%,-15.2%,i,-8.5%,?
COCCn1nnnc1C(c1ccccn1)N1CCN(c2cc(Cl)ccc2C)CC1 (configuration not stated),1.9%,·,-8.5%,i,?,-6.5%
COC(=O)c1cn(NC(=O)C2COc3ccccc3O2)c(=O)c2ccccc12 (configuration not stated),8.7%,10.2%,·,·,-3.2%,-0.6%
COCCn1nnnc1C(c1cc2cc(C)ccc2[nH]c1=O)N1CCCCCC1 (configuration not stated),-2.6%,-15.6%,-12.9%,-11.4%,10.5%,19.5%
Cc1cc(-c2ccc(Br)cc2)n[nH]1,2.1%,73.1%,-21.2%,-1.7%,117.5%,?
COCCNc1nc(-c2cccc(OC)c2)nc2ccccc12,·,·,-20.8%,-25.4%,·,·
COc1ccc(Cn2nnnc2C(c2ccccn2)N2CCN(c3cc(Cl)ccc3C)CC2)cc1 (configuration not stated),-5.1%,·,?,?,11.7µM*,?
COc1cccc(C(O)c2nc(-c3ccc(F)cc3OC)cs2)c1 (configuration not stated),·,·,5.1%,0.3%,·,·
O=C(NC(Cc1ccccc1)C(=O)N1CCC2(CC1)OCCO2)C1CCCCC1 (configuration not stated),5.8%,·,·,·,-3.2%,5.3%
Cc1cc(F)cc(-c2cc(C(=O)NCc3cccc(Cl)c3)[nH]n2)c1,·,·,-8.8%,i,·,·
Cc1cc(C(=O)COC(=O)Cc2n[nH]c(=O)c3ccccc23)c(C)n1-c1ccc2c(c1)OCO2,14.3%,?,-12.2%,?,6.57µM*,-8.9%
CC1Cc2ccccc2N1C(=O)c1cc2sccc2n1Cc1ccc(F)cc1 (configuration not stated),22.2%,?,-13.1%,-15.8%,11.7µM*,-25.6%
COc1cc(NC(=O)c2sc3ncn(CC(=O)N4CCCC(C)C4)c(=O)c3c2C)cc(OC)c1OC (configuration not stated),-10.9%,?,·,·,-17.3%,-14.2%
CCOCCCn1c(=NC(=O)c2ccco2)c(C(=O)OCC)cc2c(=O)n3cccc(C)c3nc21,7.8%,?,·,·,0.0%,11.2µM*
CCOC(=O)c1c(-c2ccc(C)cc2)csc1NC(=O)c1cc(-c2ccc(C)c(F)c2)on1,·,·,7.2%,-4.5%,·,·
OCCCNc1nc(-c2ccc(Cl)cc2)nc2ccccc12,-63.3%,?,·,·,-8.3%,12.6µM*
CCCCNc1cc(=O)n(C)c(=O)n1C,-0.8%,·,-15.0%,-0.7%,-1.1%,1.5%
Cc1cccc(Nc2c3c(nc4ccccc24)CCC3)c1,-41.1%,?,-20.1%,-17.5%,11.7µM*,?
COc1ccccc1C(C)NC(=O)c1ccc(C)o1 (configuration not stated),0.3%,13.1µM*,?,·,·,?
COc1ccccc1NC(=O)N1CCCC(C(=O)Nc2cccc(C)c2C)C1 (configuration not stated),3.7%,8.28µM*,·,·,-0.1%,-3.9%
COc1ccccc1CNCc1ccc(OC)c(OC)c1OC,14.3%,10.4µM*,-19.6%,-0.1%,-28.1%,1.7%
NS(=O)(=O)c1ccc(NC(=O)c2cccc3cc4ccccc4nc23)cc1,·,·,-23.9%,?,·,?
SMILES,NS1 inh,Pf growth 96h,VACV Venus inh,Vaccinia mCherry,Pf growth 48h,HCV inh
O=S(=O)(c1ccc(O)cc1)c1ccc(O)cc1,4.7%,?,·,·,20.2%,0.0%
O=C(Cc1ccccc1)NCCS(=O)c1ccc(Cl)cc1 (configuration not stated),-3.9%,41.7%,-9.6%,-10.2%,12.2%,17.0%
O=C(CN(CCc1ccccc1)C(=O)CNS(=O)(=O)c1ccccc1)NCC1CCCO1 (configuration not stated),-5.1%,?,-19.8%,·,22.9%,12.1%
CCC(C)NC(=O)c1cc(OC)c(OC)c(OC)c1 (configuration not stated),-3.5%,2.33µM*,·,·,-1.1%,0.3%
COc1cccc(C(=O)Nc2cccc(-c3nc4ncccc4o3)c2C)c1,-13.1%,81.3%,-3.3%,·,10.9%,9.2%
CCOC(=O)C1(Cc2ccccc2C(F)(F)F)CCN(Cc2ccc(COC)o2)CC1,8.3%,?,-8.9%,-23.7%,?,8.91µM*
O=C(Nc1nc(-c2ccco2)c(-c2ccco2)s1)c1cnccn1,·,?,-17.4%,-6.1%,?,?
COCCCNc1nc(-c2ccncc2)nc2ccccc12,-34.0%,40.3%,-11.4%,-16.0%,?,11.2µM*
Cc1cc2n(n1)C(c1c[nH]c3ccccc13)Nc1ccccc1-2 (configuration not stated),-71.7%,-14.7%,-22.9%,?,23.7%,3.98µM*
CCOc1ncccc1C(=O)Nc1ccc(OC)c(S(=O)(=O)N2CCCCC2)c1,-1.0%,-29.4%,-4.2%,-15.9%,-29.6%,?
CC(C)(C)c1ccc(/C=C/C(=O)Nc2ccncc2)cc1,-19.4%,4.6%,-26.4%,i,7.6%,?
O=C(NN1C(=O)c2ccccc2C1=O)C1CCCCC1,-7.3%,?,-1.3%,-6.1%,?,-27.9%
CCCOc1ccc(-c2c(=O)n(OCC(=O)OCC)c3ccccc3[n+]2[O-])cc1,-2.9%,5.5%,·,·,20.0%,2.7%
CC(C)C1CC(CCNCc2ccc(N(C)C)cc2)(c2ccccc2)CCO1 (configuration not stated),-17.8%,?,1.0%,?,?,11.2µM*
Cc1cc(N2CCN(C)CC2)n2cc(-c3ccc(F)cc3)nc2n1,8.3%,-3.5%,·,·,0.4%,0.2%
CCOC(=O)C1(Cc2ccccc2)CCN(Cc2cn(CC(=O)OC)c3ccccc23)CC1,7.4%,5.22µM*,-6.3%,-9.5%,?,22.7%
O=C(Nc1ccccc1O)c1ccc(C(=O)c2ccccc2)o1,-13.5%,?,-27.6%,-17.2%,8.28µM*,?
CS(=O)(=O)N1CCN(c2ccc(NC(=S)NC(=O)c3ccc4c(c3)OCO4)cc2)CC1,4.9%,?,4.5%,20.8%,-9.5%,10µM*
CCCCN(C(C)=O)C1CC(=O)N(c2ccc(OCCC)cc2)C1=O (configuration not stated),-1.6%,52.1%,·,·,0.1%,5.7%
c1ccc(-c2nc(NCCCn3ccnc3)c3ccccc3n2)cc1,-4.0%,8.28µM*,-13.2%,i,3.7µM*,?
CC(=O)Nc1ccc(NC(=O)c2cc(-c3ccccc3)nc3ccccc23)cc1,11.4%,12.2%,-10.0%,i,-18.8%,?
COc1ccc(NS(=O)(=O)c2cccc3cccnc23)cc1Cl,5.8%,0.928µM*,-18.6%,-21.4%,?,-22.3%
Nc1cc(-c2ccc(Br)cc2)[nH]n1,?,1.85µM*,-15.5%,-14.7%,55.6%,9.5%
